Among all 2,100 compounds or so, about 590 (28%) were called active. About 42% were inconclusive and are not listed. This is one part of the list. A number with no mark means an inactive call. Calls come from the whole dose curve; as a rule, active = well fitted inhibition curve with a large enough effect; inconclusive = small, poorly fitted or top-dose-only effect; inactive = flat fitted curve, though single readings scatter.
The molecules below were run against DNA dC->dU-editing enzyme APOBEC-3F (Homo sapiens) (UniProt Q8IUX4) (assay: qHTS for inhibitors of Vif-A3F interactions: Cherry picks). Settings: HeLa A3F-eYFP + Vif (tagged APOBEC3F with the HIV-1 protein that degrades it), eYFP fluorescence, 24 h.
DNA dC->dU-editing enzyme APOBEC-3F (Homo sapiens), sequence (Q8IUX4 whole entry, looked up): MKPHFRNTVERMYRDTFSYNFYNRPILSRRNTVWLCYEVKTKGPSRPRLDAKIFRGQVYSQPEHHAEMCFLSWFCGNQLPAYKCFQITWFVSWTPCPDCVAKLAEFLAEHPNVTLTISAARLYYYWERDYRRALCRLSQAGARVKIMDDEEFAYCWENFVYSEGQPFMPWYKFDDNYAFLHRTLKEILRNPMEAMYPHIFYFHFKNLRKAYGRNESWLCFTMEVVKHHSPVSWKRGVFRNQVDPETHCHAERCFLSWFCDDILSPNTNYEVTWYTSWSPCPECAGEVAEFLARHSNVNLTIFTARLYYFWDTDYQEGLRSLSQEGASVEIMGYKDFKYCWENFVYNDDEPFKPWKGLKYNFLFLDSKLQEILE
Outline: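 Read-out: yellow fluorescence (ex 488 nm, em 500-530 nm) by laser-scanning cytometer after 24 h compound exposure, several concentrations, at 37 deg C. Cells: HeLa line stably co-expressing Vif and C-terminally eYFP-tagged A3F; MG132 served as positive control.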
For `C=CCNC(=S)N/N=C(\C)c1ccc(OC)cc1`, the max response was -3.87%.
For `CC[N+](C)(C(=O)O)/C(=C\c1ccccc1)c1ccnc2ccccc12` (centres undefined), the Potency was 20.6 µM (active).
`COc1cc(/C=C2\C(=N)N3N=CSC3=NC2=O)cc(Br)c1OC(=O)c1ccco1` was tested, and the max response was 5.77%.
`CCN1CCc2nc3sc(C(=O)c4ccccc4)c(N)c3cc2C1` was tested, and the Potency was 16.4 µM (active).
Work on `CCCCn1c(N)c(N(CCC(C)C)C(=O)c2ccc([N+](=O)[O-])o2)c(=O)[nH]c1=O` yielded a max response of 0.229%.
For `ClCC1NCC(c2ccccc2Cl)c2c1[nH]c1ccccc21` (centres undefined), the max response was -5.81%.
In the case of `O=C(O)CCCN1C(=O)/C(=C\C(Cl)=C\c2ccccc2)SC1=S`, the Potency is reported as 4.44 µM (active).
`N#C/C(=C\c1ccc(C(=O)O)cc1)c1nc2sc3c(c2c(=O)[nH]1)CCCC3` gave a max response of 1.2%.
For `Cc1ccc(NC(=O)C(=Cc2ccc(C(=O)O)cc2)C(=O)Nc2ccc(C)cc2C)c(C)c1`, the Potency was 5.59 µM (active).
In the case of `N#C/C(=C\c1ccccc1[N+](=O)[O-])C(=O)NCc1ccccc1`, the max response is reported as -6.74%.
For `Cc1cccc(C(=O)Nc2nnc(C3=COCCO3)o2)c1`, the max response was 0.472%.
For `CCN(CC)CCCNc1ccc2ncn3c4ccc(O)cc4c(=O)c1c23`, the Potency was 8.2 µM (active).
In the case of `CCCCCCN1C[C@H](O)[C@@H](n2cc(COC(=O)c3ccccc3)nn2)C[C@@H]1c1ccc(C)cc1`, the max response is reported as -0.173%.
In the case of `Cc1ccc(Cl)cc1NC(=O)Nc1cn(CC(C)C)c(=O)c2ccccc12`, the max response is reported as -13.3%.
`COC(=O)c1cnc(Nc2cc(C)ccc2OC)c2ccccc12` was tested, and the max response was -22%.
In the case of `CCc1ccc(NC(=O)c2sc3nc(C)c(C(=O)Nc4ccc(C)cc4C)c(-c4ccco4)c3c2N)cc1`, the Potency is reported as 23.1 µM (active).
For `COc1cccc(C2=CC(c3cccs3)n3nnnc3N2)c1` (centres undefined), the Potency was 6.27 µM (active).
In the case of `S=C(NCCSCc1ccc(Cl)cc1)Nc1ccccc1`, the max response is reported as -0.773%.
With `Cc1ccc(NC(=O)CSc2ccccc2NC(=O)c2cccc(Cl)c2)cc1Cl` the max response was -5.67%.
`COc1ccccc1-c1cc(NC=O)c2ncc(-c3ccc(S(C)(=O)=O)cc3)n2c1` was tested, and the Potency was 7.04 µM (active).
With `C/C(=N/Nc1ccc([N+](=O)[O-])cc1)c1c[nH]c2ccccc12` the Potency was 9.2 µM (active).
`COCCCN(C(C)=O)c1nc(-c2ccc(OC)cc2)cs1` gave a max response of -29.1%.
In the case of `Cc1ccccc1N1C(=O)c2cccc3c(N(C)CCO)ccc(c23)C1=O`, the max response is reported as -29.5%.
In the case of `CCCN1C(=O)/C(=C/C=C2\N(CC)c3ccccc3C2(C)C)SC1=S`, the Potency is reported as 1.77 µM (active).
For `CCOc1ccc(CCNC(=O)c2ccc(Cn3c(=O)c4cccn4c4cccnc43)cc2)cc1`, the Potency was 16.4 µM (active).
`CN(C)c1ccc(/C=C2\Cc3ccccc3C2=O)cc1` was tested, and the Potency was 5.17 µM (active).
For `C=C(NC(=O)C(=C)NC(=O)c1csc(C2=NC3c4csc(n4)C4NC(=O)c5csc(n5)C(C(C)(O)C(C)O)NC(=O)C5CSC(=N5)/C(=C/C)NC(=O)C(C(C)O)NC(=O)c5csc(n5)C3(CC2)NC(=O)C(C)NC(=O)C(=C)NC(=O)C(=C)NC(=O)C(C(C)C)NC2C=Cc3c(C(C)O)cc(nc3C2O)C(=O)OC4C)n1)C(N)=O` (centres undefined), the Potency was 12.5 µM (active).
`O=C(COC(=O)C12CC3CC(CC(Cl)(C3)C1)C2)N1CCCCC1` was tested, and the max response was 1.53%.
Work on `O=C(NC(=S)Nc1ccc(-c2ccccc2)cc1)c1ccccc1` yielded a max response of 1.35%.
`COc1cc(/C=N/Nc2cc(C)nc(NS(=O)(=O)c3ccccc3)n2)ccc1O` showed a max response of 2.36%.
With `COc1ccccc1-c1noc(-c2ccc(NCc3ccco3)c([N+](=O)[O-])c2)n1` the Potency was 14.6 µM (active).
`COc1ccc(-c2cc(NC(C)=O)c3ncc(-c4cc(OC)c(OC)c(OC)c4)n3c2)cn1` was tested, and the Potency was 4.98 µM (active).
With `CN(C)c1ccc(/C=C/c2ccnc3ccc(Br)cc23)cc1` the Potency was 3.66 µM (active).
Work on `COc1ccccc1CNC(=O)c1ccc2nc3[nH]c4ccccc4c3nc2c1` yielded a max response of -25.8%.
Work on `CCCN1C(=O)C(Cc2nc3ccccc3c(=O)n2CC)c2cc(Br)ccc21` (centres undefined) yielded a max response of -0.982%.
In the case of `COc1ccc(-c2cc(-c3nnc(COC(=O)c4ccncc4)o3)c3ccccc3n2)cc1OC`, the max response is reported as 2.21%.
With `CSc1ccc(/C=N/NC(=O)c2ccccc2Cl)cc1` the max response was -22.8%.
For `Cc1nn(-c2ccc(F)cc2)c(Cl)c1/C=C1\C(=O)Nc2ccccc21`, the max response was -19.4%.
`COc1cc(/C=C2/SC(=S)N(CCC(=O)Nc3ccccc3)C2=O)cc(OC)c1OC` was tested, and the Potency was 18.4 µM (active).
For `COc1ccc(-n2c(O)c(/C=N/NS(=O)(=O)c3cc(C)ccc3C)c3ccccc3c2=O)cc1OC`, the Potency was 14.6 µM (active).
With `Cc1ccc2nccc(/C=C/c3ccc(N(C)C)cc3)c2c1` the Potency was 5.8 µM (active).
For `Cc1[nH]c2ccccc2c1/C=C/c1cc[n+](C)cc1`, the Potency was 1.58 µM (active).
`CC(=O)c1cccc(NC(=O)C2CCCN(S(=O)(=O)c3cccc4nonc34)C2)c1` (centres undefined) gave a max response of -0.245%.
`S=C(NCc1ccco1)Nc1ccc(Cl)cn1` gave a max response of -0.0392%.
In the case of `CCc1ccc(-c2cc(C(F)(F)F)n3nc(C(=O)Nc4cnn(Cc5ccc(C)cc5)c4)cc3n2)s1`, the Potency is reported as 14.6 µM (active).
`COc1ccc(C(=O)Nc2cccc(/C=C/c3nc4ccccc4c(=O)[nH]3)c2)cc1` was tested, and the Potency was 12.5 µM (active).
`Cc1cc(N/N=C/c2ccc(O)cc2O)nc(-n2nc(C)cc2C)n1` was tested, and the max response was 2.91%.
With `CCCOc1ccccc1C1CC(=O)Nc2cc3c(cc21)OCO3` (centres undefined) the max response was -14.8%.
For `CC(=O)Nc1cccc(-c2ccnc3c2CC(C(=O)Nc2ccc(Cl)cc2)O3)c1` (centres undefined), the max response was -18.1%.

Reference: PubChem BioAssay AID651814 (National Center for Advancing Translational Sciences (NCATS), 2012)
Note: nearly all actives have a fitted effect of over 70% in size.
Potency is the fitted concentration of half-maximal effect.
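Throughout, for max response: % of control where 0% means no effect; active compounds raise eYFP fluorescence by blocking Vif-driven A3F loss.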
